These results are taken from ChEMBL document CHEMBL1961873, “Compounds: GSK PKIS; Assays: Nanosyn kinase panel” (2012).

The target of test [1] is T1, 3-phosphoinositide-dependent protein kinase 1 (Homo sapiens) (UniProt O15530).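 Note: values are mean inhibition of PDK1.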
T1 sequence (whole entry): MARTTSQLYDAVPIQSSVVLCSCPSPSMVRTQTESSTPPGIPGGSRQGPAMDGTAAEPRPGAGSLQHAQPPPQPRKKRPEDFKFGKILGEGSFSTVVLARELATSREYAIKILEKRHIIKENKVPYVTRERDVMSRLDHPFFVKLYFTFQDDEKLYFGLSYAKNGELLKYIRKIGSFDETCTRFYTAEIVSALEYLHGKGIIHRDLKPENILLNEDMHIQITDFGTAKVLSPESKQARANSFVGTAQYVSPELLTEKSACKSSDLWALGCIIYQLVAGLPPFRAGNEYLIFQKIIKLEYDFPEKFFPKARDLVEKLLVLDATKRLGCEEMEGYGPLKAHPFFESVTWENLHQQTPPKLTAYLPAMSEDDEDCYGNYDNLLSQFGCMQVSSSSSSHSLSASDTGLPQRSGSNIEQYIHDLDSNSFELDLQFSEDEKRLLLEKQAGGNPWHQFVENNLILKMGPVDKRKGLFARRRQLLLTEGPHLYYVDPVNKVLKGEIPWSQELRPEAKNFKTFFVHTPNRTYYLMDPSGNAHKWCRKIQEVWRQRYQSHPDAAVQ
The note with it: at 0.1 µM.

The target of test [2] is cAMP-dependent protein kinase catalytic subunit alpha (Homo sapiens) (UniProt P17612). The note with it: at 0.1 µM.
The target is the same in test [3]. The note with it: at 1 µM.
The target of test [4] is Protein kinase C alpha type (Homo sapiens) (UniProt P17252). The note with it: at 0.1 µM.
The target is the same in test [5]. The note with it: at 1 µM.
The target in test [6] is Protein kinase C beta type (Homo sapiens) (UniProt P05771). The note with it: at 0.1 µM.
Chain of Protein kinase C beta type (Homo sapiens) (P05771 2-671 limits assumed): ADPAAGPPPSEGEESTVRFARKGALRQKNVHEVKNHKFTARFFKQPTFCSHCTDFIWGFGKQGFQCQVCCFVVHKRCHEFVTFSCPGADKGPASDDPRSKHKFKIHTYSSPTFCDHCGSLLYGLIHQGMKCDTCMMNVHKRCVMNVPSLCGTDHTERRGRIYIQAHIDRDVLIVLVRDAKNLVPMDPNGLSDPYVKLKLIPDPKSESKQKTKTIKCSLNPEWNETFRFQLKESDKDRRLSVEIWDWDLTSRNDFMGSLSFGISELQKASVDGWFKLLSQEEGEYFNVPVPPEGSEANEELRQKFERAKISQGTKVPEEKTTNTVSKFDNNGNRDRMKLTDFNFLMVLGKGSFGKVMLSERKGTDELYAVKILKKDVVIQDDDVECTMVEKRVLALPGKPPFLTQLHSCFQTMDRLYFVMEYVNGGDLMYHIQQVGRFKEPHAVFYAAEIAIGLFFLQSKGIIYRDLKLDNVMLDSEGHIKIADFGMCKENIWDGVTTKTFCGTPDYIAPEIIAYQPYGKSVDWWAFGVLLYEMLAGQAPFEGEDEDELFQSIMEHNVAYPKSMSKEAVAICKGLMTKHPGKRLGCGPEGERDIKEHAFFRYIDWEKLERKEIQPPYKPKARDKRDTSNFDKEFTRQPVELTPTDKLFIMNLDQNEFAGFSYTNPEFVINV
Test [7] has the same target. The note with it: at 1 µM.
For test [8], the target named is Protein kinase C eta type (Homo sapiens) (UniProt P24723). The note with it: at 0.1 µM.
Chain of Protein kinase C eta type (Homo sapiens) (P24723 whole entry): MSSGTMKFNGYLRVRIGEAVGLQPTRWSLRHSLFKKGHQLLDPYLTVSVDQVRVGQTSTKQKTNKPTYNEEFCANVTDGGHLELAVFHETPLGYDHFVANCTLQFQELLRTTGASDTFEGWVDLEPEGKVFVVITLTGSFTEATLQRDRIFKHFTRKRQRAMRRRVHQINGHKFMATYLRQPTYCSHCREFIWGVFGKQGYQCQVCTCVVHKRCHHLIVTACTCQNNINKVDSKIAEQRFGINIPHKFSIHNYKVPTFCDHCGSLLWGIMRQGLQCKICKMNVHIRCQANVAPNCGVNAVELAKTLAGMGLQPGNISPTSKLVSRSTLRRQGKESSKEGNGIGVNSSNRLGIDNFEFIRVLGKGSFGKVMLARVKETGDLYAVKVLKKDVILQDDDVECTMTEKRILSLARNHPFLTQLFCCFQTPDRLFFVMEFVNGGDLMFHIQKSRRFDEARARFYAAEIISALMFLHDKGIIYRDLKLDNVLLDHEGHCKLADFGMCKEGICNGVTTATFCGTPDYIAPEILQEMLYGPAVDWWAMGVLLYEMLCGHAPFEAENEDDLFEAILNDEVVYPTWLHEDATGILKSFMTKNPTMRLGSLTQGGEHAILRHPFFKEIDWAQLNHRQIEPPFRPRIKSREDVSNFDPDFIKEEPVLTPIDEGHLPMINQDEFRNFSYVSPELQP
The target is the same in test [9]. The note with it: at 1 µM.
In test [10] the target is Protein kinase C gamma type (Homo sapiens) (UniProt P05129). The note with it: at 0.1 µM.
The target is the same in test [11]. The note with it: at 1 µM.
Test [12] concerns the target T2, Protein kinase C iota type (Homo sapiens) (UniProt P41743).
T2 sequence (whole entry): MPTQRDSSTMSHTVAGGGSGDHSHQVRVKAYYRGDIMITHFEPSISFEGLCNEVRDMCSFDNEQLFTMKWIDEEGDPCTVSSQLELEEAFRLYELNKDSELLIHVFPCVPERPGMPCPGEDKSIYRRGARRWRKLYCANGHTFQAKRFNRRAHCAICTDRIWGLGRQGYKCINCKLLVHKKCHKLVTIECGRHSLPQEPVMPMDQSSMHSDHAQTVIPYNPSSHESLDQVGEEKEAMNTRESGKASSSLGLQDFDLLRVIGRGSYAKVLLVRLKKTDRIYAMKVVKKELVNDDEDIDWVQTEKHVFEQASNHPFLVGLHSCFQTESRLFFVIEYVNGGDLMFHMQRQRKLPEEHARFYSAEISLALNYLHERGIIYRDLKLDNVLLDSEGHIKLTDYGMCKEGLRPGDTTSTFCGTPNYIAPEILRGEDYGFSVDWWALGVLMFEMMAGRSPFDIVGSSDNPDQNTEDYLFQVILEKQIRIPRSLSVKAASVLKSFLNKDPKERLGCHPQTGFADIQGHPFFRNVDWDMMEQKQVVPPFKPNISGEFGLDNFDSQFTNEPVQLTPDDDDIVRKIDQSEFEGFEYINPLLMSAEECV
The note with it: at 0.1 µM.

For test [13], the target named is T2, Protein kinase C iota type (Homo sapiens). The note with it: at 1 µM.
Test [14] concerns the target Protein kinase C theta type (Homo sapiens) (UniProt Q04759). The note with it: at 0.1 µM.
Test [15] shares this target. The note with it: at 1 µM.
In test [16] the target is Protein kinase C beta type (Homo sapiens) (UniProt P05771). The note with it: at 0.1 µM. The source holds these as a separate data set.
Test [17] has the same target. The note with it: at 1 µM. The source holds these as a separate data set.
In test [18] the target is T3, Serine/threonine-protein kinase D1 (Homo sapiens) (UniProt Q15139).
T3 sequence (whole entry): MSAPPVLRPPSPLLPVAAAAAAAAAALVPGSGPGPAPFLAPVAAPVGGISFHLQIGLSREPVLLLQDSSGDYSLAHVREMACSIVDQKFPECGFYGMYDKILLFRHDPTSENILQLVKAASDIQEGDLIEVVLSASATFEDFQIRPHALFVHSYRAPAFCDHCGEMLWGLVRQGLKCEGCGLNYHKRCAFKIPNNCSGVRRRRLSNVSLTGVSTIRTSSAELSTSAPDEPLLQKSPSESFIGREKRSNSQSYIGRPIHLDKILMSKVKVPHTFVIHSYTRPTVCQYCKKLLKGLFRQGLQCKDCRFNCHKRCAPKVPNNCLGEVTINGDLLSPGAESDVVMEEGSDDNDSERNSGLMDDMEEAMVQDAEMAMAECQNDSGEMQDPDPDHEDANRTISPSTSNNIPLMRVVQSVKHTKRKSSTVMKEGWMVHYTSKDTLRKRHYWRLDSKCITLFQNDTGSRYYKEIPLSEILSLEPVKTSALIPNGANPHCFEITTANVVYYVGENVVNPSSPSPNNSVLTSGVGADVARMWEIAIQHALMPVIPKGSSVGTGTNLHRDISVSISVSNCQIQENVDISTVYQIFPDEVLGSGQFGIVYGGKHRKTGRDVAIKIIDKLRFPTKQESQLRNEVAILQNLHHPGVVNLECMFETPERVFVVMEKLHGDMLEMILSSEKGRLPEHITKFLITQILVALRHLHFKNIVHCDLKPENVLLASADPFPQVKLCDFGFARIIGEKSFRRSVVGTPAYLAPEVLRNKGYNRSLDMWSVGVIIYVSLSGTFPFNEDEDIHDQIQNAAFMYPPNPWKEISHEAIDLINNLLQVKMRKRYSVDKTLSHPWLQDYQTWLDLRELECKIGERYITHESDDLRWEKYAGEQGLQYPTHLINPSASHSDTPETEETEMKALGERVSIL
The note with it: at 0.1 µM.

Test [19] deals with T3, Serine/threonine-protein kinase D1 (Homo sapiens). The note with it: at 1 µM.
Test [20] deals with T4, Serine/threonine-protein kinase D2 (Homo sapiens) (UniProt Q9BZL6).
T4 sequence (whole entry): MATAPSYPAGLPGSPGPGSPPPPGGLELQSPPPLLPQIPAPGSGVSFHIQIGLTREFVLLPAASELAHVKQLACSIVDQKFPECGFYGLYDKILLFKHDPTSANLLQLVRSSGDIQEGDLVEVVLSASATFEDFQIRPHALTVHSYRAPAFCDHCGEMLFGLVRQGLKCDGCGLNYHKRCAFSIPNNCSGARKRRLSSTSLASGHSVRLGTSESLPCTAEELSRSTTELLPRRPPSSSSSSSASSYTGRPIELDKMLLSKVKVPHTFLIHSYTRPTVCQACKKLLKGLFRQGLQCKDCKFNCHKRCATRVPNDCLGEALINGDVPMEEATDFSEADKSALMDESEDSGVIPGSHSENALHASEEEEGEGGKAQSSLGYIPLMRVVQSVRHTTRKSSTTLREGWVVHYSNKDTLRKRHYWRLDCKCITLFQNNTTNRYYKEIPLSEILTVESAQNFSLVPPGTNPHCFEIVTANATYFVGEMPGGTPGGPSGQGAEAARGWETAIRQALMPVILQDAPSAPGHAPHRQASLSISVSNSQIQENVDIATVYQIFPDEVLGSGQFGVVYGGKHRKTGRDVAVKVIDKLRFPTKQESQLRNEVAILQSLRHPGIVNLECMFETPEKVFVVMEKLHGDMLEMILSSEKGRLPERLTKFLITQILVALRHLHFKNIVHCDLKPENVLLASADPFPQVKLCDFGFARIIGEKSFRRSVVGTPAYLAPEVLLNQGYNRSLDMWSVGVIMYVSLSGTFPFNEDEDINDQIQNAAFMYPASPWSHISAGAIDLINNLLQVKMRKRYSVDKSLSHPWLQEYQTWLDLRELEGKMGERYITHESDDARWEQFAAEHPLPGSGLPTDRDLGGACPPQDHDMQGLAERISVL
The note with it: at 0.1 µM.

Chain of Protein kinase C theta type (Homo sapiens) (Q04759 whole entry, looked up): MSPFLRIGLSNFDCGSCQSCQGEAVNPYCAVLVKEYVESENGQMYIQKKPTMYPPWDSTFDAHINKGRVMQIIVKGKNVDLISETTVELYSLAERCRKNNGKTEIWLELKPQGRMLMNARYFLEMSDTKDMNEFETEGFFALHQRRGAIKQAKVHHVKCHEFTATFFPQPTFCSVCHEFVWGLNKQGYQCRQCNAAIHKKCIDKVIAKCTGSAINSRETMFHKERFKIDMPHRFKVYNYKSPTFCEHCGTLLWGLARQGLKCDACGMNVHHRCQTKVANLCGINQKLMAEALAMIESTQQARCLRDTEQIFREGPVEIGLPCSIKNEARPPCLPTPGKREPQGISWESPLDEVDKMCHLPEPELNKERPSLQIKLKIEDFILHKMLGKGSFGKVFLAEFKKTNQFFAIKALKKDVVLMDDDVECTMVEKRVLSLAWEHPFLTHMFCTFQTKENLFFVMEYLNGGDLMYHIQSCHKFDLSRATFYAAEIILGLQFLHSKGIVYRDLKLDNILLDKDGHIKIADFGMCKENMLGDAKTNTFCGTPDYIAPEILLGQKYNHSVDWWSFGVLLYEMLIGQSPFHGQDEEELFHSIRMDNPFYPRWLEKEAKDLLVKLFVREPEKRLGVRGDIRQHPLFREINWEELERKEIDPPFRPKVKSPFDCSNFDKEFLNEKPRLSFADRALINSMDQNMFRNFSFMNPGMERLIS

What is called inhibition is the change of the read-out against control, counted positive when it falls. As for `Nc1nc(-c2ccc3c(c2)C(=Cc2cc(Br)c(O)c(Br)c2)C(=O)N3)cs1`, the inhibition in test [1] was -1.98%; in [2], -0.95%; in [3], -0.7%; in [4] it was -0.01%; in test [5] it was 1.51%; in [6], 0.67%. Moreover, the inhibition in test [7] was 0.52%; in [8] it was -1.62%; in [9], -1.96%; in test [10], -2.56%; in [11] it was 2.01%; in test [12] it was 0.79%. Besides, the inhibition in test [13] is 0.34%; in [14], -1.06%; in test [15], 0.33%; in test [16], -0.52%; in [17], 1.78%; in test [18], -1.69%. Further, the inhibition in test [19] was -1.78%; in test [20], -2.06%.
For the compound `CN1CCC(C(=O)Nc2n[nH]c3nnc(-c4ccccc4)cc23)CC1`, the inhibition amounted to 0.14% in test [1]; 2.6% in test [2]; 1.51% in test [3]; 0.67% in [4]; 1.72% in test [5]; 1.03% in [6]. The inhibition was 1.27% in test [7]; 4.63% in [8]; 5.6% in test [9]; 2.25% in [10]; 5.3% in test [11]; 2.28% in test [12]. For the same compound, the inhibition in [13] was 0.85%; in test [14], 2.64%; in test [15] it was 3.84%; in test [16], 1.32%; in test [17], 1.6%; in [18], 5.4%. Also, the inhibition stood at 6.32% in [19] and 4.78% in test [20].
For the compound `Fc1cccc(COc2ccc(Nc3ncnc4sc(-c5cccs5)cc34)cc2Cl)c1`, the inhibition is -0.7% in test [1]; 1.34% in test [2]; 1.04% in test [3]; -0.17% in test [4]; 0.09% in test [5]; -0.52% in test [6]. Also, the inhibition was -0.08% in test [7]; 1.43% in test [8]; 1.98% in test [9]; -0.34% in [10]; 2.13% in [11]; 0.71% in test [12]. For the same compound, the inhibition in test [13] is 1.19%; in [14], 0.32%; in [15], 0.01%; in test [16], -0.19%; in test [17], 0.44%; in [18], 0.09%. Moreover, the inhibition is 0.23% in test [19] and -1.32% in test [20].
Turning to `Cc1cc(O)cc(C)c1/C=C/c1cncc(-c2nn[nH]n2)c1`, the inhibition in test [1] is 2.02%; in test [2], -1.63%; in [3], -1.78%; in test [4] it was -2.41%; in test [5], -0.54%; in test [6] it was 0.1%. In addition, the inhibition is 2.35% in test [7]; 1% in test [8]; 5.67% in test [9]; -3.08% in test [10]; 3.79% in [11]; 2.14% in test [12]. In addition, the inhibition in test [13] stood at 2.11%; in [14] it was 2.61%; in test [15] it was 3.08%; in test [16] it was 1.15%; in [17], 4.04%; in test [18], 1.38%. For the same compound, the results for the inhibition in [19] and in test [20] were 4.65% and 2.35%, respectively.
Consider `CC(=O)Nc1cccc(C#Cc2cncnc2Nc2ccc(OCc3cccc(F)c3)c(Cl)c2)n1`, for which the inhibition in test [1] is -0.76%; in test [2], 2.4%; in test [3], 4.87%; in test [4] it was 1.1%; in test [5], 0.59%; in test [6], 5.03%. Besides, the inhibition in test [7] worked out at 8.84%; in test [8], 0.65%; in test [9] it was 3.65%; in [10], 2.74%; in test [11], 1.63%; in test [12], 0.57%. The inhibition in test [13] is -0.05%; in [14], 1.96%; in test [15] it was 3.96%; in [16], 2.66%; in test [17], 2.15%; in test [18], -0.03%. The inhibition was -2.44% in [19] and -1.45% in [20].
Regarding `Cc1cccc(-c2n[nH]cc2-c2ccc3ncccc3n2)n1`, the inhibition is 1.02% in test [1]; 1.12% in test [2]; 1.28% in test [3]; 0.19% in test [4]; -0.46% in test [5]; 0.17% in [6]. The inhibition in test [7] is 0.39%; in [8], -0.08%; in test [9] it was 2.61%; in test [10] it was -0.61%; in test [11] it was 0.55%; in test [12] it was 0.4%. Besides, the inhibition in [13] is -1.7%; in test [14], 0.33%; in test [15], -0.49%; in test [16] it was 0.52%; in [17], 0.49%; in test [18], 2.77%. Also, the inhibition in test [19] amounted to 32.8%; in [20], 5.63%.
With `O=C1NC(=O)C(c2cccc(Cl)c2)=C1Nc1ccc(O)c(Cl)c1`, the inhibition in [1] worked out at 0.43%; in test [2] it was 1.25%; in [3] it was 1.73%; in test [4] it was 3.2%; in test [5], 6.33%; in test [6], 0.44%. Further, the inhibition in [7] is 4.94%; in [8], 1.88%; in test [9] it was 2.97%; in test [10], -4.59%; in test [11], 0.01%; in test [12] it was -1.41%. Also, the inhibition in [13] came to 0.5%; in [14] it was 0%; in test [15] it was 4.79%; in test [16] it was 0.56%; in test [17], 8.45%; in test [18] it was 0.15%. The inhibition in test [19] was 1.38%; in test [20], 0.62%.
